DUSP3 inh – inhibitors of human VHR1 phosphatase (DUSP3); P51452; recombinant VHR phosphatase, pNPP absorbance; inhibition, % at 13.3 µM; 290,000 tested, 0.52% active; AID 1654; in the data active = inhibition above about 50%
Target sequence (P51452 whole entry, looked up): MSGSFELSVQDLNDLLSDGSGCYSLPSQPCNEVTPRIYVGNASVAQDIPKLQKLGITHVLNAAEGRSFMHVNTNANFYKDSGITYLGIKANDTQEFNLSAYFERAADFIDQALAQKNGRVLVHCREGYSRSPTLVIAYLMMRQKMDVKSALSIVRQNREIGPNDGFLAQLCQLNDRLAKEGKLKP
PrPC surface inh – reduces human prion protein on the cell surface; cell surface PrPC, TR-FRET read-out; inhibition, % at 13.8 µM; P04156; 370,000 tested, 0.43% active; in the data active = inhibition above about 24%
TcdB inh – inhibitors of Clostridioides difficile toxin B glycohydrolase; P18177; TcdB glycohydrolase enzymatic assay, plate reader; inhibition, % at 9.99 µM; 350,000 tested, 0.24% active; AID 652162; in the data active = inhibition above about 10%
A number is an active result; . = inactive; / = no result given. The list is not random: actives were taken first. Their share in the collection is about 0.82%.

SMILES	DUSP3 inh	PrPC surface inh	TcdB inh
C[C@H](CO)N1C[C@H](C)[C@@H](CN(C)C(=O)Nc2cccc3ccccc23)Oc2ccc(NC(=O)Nc3ccc4c(c3)OCO4)cc2CC1=O	/	/	.
C[C@@H]1CN([C@@H](C)CO)C(=O)c2cc(NC(=O)Cn3cnnn3)ccc2O[C@@H]1CN(C)C(=O)NC1CCCCC1	/	/	.
O=C(C[C@H]1C[C@H]2c3cc(NC(=O)C4CCC4)ccc3O[C@H]2[C@@H](CO)O1)NCCN1CCCCC1	/	/	.
CC(C)CC#Cc1ccc([C@H]2[C@H](CO)N3C(=O)CN(C(=O)NC4CCCC4)C[C@@H]23)cc1	/	/	.
O=C(Nc1ccc(Cl)cc1)N1CCSC1=NCc1ccccc1	.	.	.
S=C(c1cn(Cc2ccccc2)c2ccccc12)N1CCOCC1	.	.	17
O=C(CSc1nc2ccccc2o1)N/N=C/c1ccco1	.	.	.
C[C@H]1[C@H](OC(=O)CCC(=O)NCc2ccc(C(=O)O)cc2)O[C@@H]2O[C@@]3(C)CC[C@H]4[C@H](C)CC[C@@H]1C24OO3	.	/	/
CCC(C(=O)NC1CCCC1)N(C(=O)Cn1nnc(-c2ccc(C)o2)n1)c1ccc(F)cc1 (configuration not stated)	52.9	.	.
C[C@H](NC(=O)C[C@H]1CC[C@H]2[C@@H](COC[C@@H](O)CN2C(=O)Nc2cc(Cl)cc(Cl)c2)O1)c1ccccc1	/	/	.
CN(C)C(=O)c1ccc(-c2ccc([C@H]3[C@H]4CN(C(=O)C5CCCC5)CC(=O)N4[C@H]3CO)cc2)cc1	/	/	.
CC(=O)Nc1ccc(C2=NN(C)C(=NCc3ccccc3)SC2)cc1	51	.	.
O=C(C[C@@H]1C=C[C@@H](NC(=O)NC2CCCCC2)[C@@H](CO)O1)NCc1ccccc1	/	/	.
CCOC(=O)C(C)Sc1nc(-c2ccccc2)nc2ccc(F)cc12 (configuration not stated)	.	.	/
Cc1n[nH]c(=O)nc1Nc1ccc(O)cc1	.	.	21
C[C@@H]1CN([C@H](C)CO)C(=O)c2cc(C3=CCCCC3)cnc2O[C@@H]1CN(C)Cc1ccccn1	/	/	.
C[C@@H]1CN([C@H](C)CO)C(=O)c2cc(NS(=O)(=O)c3ccc(F)cc3)ccc2O[C@H]1CN(C)S(=O)(=O)c1cn(C)cn1	/	/	.
CS(=O)(=O)N1Cc2ccccc2CC1C(=O)O (configuration not stated)	.	.	.
Nc1cc(-c2ccccc2)ccc1O	.	.	/
Cc1[nH]c(C)c(S(=O)(=O)N2CCCCC2C)c1C(=O)N1CCCC1 (configuration not stated)	56.3	.	.
CCOc1cc(CNCc2cc(OC)cc(OC)c2)ccc1OC	51	.	.
COc1cccc(CNC(=O)c2ccc(S(=O)(=O)N3CCOCC3)cc2)c1	/	.	.
CCOC(=O)CN1C(=O)C2(OCCCO2)c2cc(Br)ccc21	59	.	.
CC(=O)N(Cc1cc(=O)[nH]c2ccccc12)c1ccccc1	.	.	/
O=C(N[C@@H]1CC[C@@H](CC(=O)N2CCc3ccccc3C2)O[C@H]1CO)C1CCOCC1	/	/	.
SMILES	DUSP3 inh	PrPC surface inh	TcdB inh
COc1ccc(S(=O)(=O)Nc2cccc3c2O[C@@H](CN(C)C(=O)Nc2ccc4c(c2)OCO4)[C@H](C)CN([C@H](C)CO)C3=O)cc1	/	/	.
CC(NC(N)=O)C12CC3CC(CC(C3)C1)C2 (configuration not stated)	.	.	/
Cc1cccc(C(=O)Nc2ccc(C(=O)N3CCCCC3C)cc2)c1 (configuration not stated)	57	.	.
O=C(c1ccccn1)N1CC2(C1)[C@H](c1ccccc1)[C@@H](CO)N2Cc1cccnc1	/	/	.
C/C(CC(C)C)=N\NC(=O)Nc1ccccc1	50.8	.	.
COc1ccccc1C(=O)Nc1ccnn1C1CCN(Cc2csc(C(C)=O)c2)CC1	.	.	.
COC(=O)c1ccccc1NC(=O)CSc1nc(C)cc(C)n1	.	.	.
O=C(O)c1ccccc1N=Nc1c(O)[nH]c2ccc([N+](=O)[O-])cc12	.	/	/
COc1ccc2[nH]c3c(=O)n(CCCCC(=O)NCCN4CCCC4)c(=S)[nH]c3c2c1	.	.	11.0
COc1cccc(CNCc2ccc(OC)cc2OC)c1	56	.	.
CCN1/C(=C2\OC(=S)N(C)C2=O)Sc2ccccc21	.	.	/
CCOC(=O)c1c(C)[nH]c(C(=O)OCC(=O)Nc2ccc(Cl)cn2)c1C	/	.	.
CO[C@@H]1CN(C)C(=O)c2ccc(NC(=O)Nc3c(C)noc3C)cc2OC[C@@H](C)N(C)C[C@H]1C	/	/	.
CCOc1ccccc1NC1=NCC(=O)N1Cc1ccc(F)cc1	53	.	.
CCCNC(=O)C[C@H]1CC[C@@H]2[C@@H](COc3ccc(NC(=O)c4ccc(Cl)cc4)cc3C(=O)N2C)O1	/	/	12.8
CC(C)[C@H](NC(=O)N1CCn2c1nc1ccccc12)C(=O)NCc1ccc(F)cc1	.	.	.
C[C@@H]1CCCCO[C@@H](CN(C)S(=O)(=O)c2ccc(F)cc2)[C@H](C)CN([C@H](C)CO)C(=O)c2cc(NC(=O)C3CCCCC3)ccc2O1	/	/	.
CCC(C)NC(=O)c1ccc2c(c1)S(=O)(=O)c1ccccc1C2=O (configuration not stated)	56	.	.
Cc1ccc(-c2cnc3c(c2)C(=O)N([C@@H](C)CO)C[C@H](C)[C@H](CN(C)C(=O)c2ccc(F)cc2)O3)cc1	/	/	.
COc1ccc(NC(=O)Nc2cccc3c2O[C@H](CN(C)Cc2ccc(C(F)(F)F)cc2)[C@@H](C)CN([C@@H](C)CO)C3=O)cc1	/	/	.
COc1ccc(S(=O)(=O)N[C@H]2C=C[C@H](CC(=O)NCCc3ccccc3)O[C@@H]2CO)cc1	/	/	.
CCCNC(=O)C1(C)CCCN(C(=O)c2ccccc2OC(F)(F)F)C1 (configuration not stated)	/	.	12
CC(=O)Nc1n[nH]c(=S)s1	/	.	18
C[C@@H](O)C#Cc1ccc([C@H]2[C@H]3CN(C(=O)c4ccncc4)CCCCN3[C@H]2CO)cc1	/	/	.
O=C(c1cccnc1)N1C[C@H]2[C@@H](c3ccccc31)[C@@H](CO)N2Cc1ccc2c(c1)OCO2	/	/	.
COc1cccc(CN(C(=O)CN2C(=O)c3ccccc3S2(=O)=O)C(C(=O)NCC2CCCO2)c2ccco2)c1 (configuration not stated)	.	.	.
CCC(NS(=O)(=O)c1ccc(C)cc1)C(=O)N1CCN(c2ccccn2)CC1 (configuration not stated)	50.0	.	.
CCCNC(=O)[C@@H]1[C@@H](CO)[C@@H]2Cn3c(ccc(-c4ccccc4F)c3=O)[C@H]1N2C(=O)CC	/	/	.
Cc1ccccc1CN1CCC(n2nccc2NC(=O)c2ccc3c(c2)OCO3)CC1	.	.	.
CC(C)CC#Cc1ccc([C@H]2[C@H]3CN(C(=O)Cc4ccccc4)CC(=O)N3[C@H]2CO)cc1	/	/	.
